High-throughput results as filed in PubChem.
The list is not random: actives were taken first. Their share in the collection is about 4%.
GRP78 ERSR act: induces the endoplasmic reticulum stress response in human glioma cells | U87-MG GRP78 promoter luciferase reporter, 16 h | Potency, µM, most hits filed as activators | 0.02% of 420,000 active | AID 602332; active = well fitted activation curve with a large enough effect; inconclusive = small, poorly fitted or top-dose-only effect; inactive = no such curve, though single readings can be large or run the other way; also: series mostly up to about 76 µM; nearly all actives have a fitted effect of over 35% in size
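Stably transfected U87-MG human glioma cells carrying a GRP78-based luminescent sensor were seeded at 1000 cells/well, pin-dosed with compounds and incubated 16 h. Luciferase reagent was then added, and end-point luminescence was read after 10 min at room temperature.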
TRHR PAM: allosterically enhances the human TRH receptor; enhancement, % at 2 µM; P34981; TRHR cells, fluo-8 calcium fluorescence, EC20 TRH enhancement; 0.66% of 360,000 active; AID 493056; in the data active = enhancement above about 30%
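TRHR-expressing cells loaded with fluo-8 calcium dye were read kinetically (ex 480/em 530) during compound addition, then stimulated with an EC20 of TRH (10 nM final). Enhancement of the Gq-mediated intracellular calcium response was scored.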
D1 ag: agonists of human D1 dopamine receptor; 1% of 360,000 active; HEK293 T-REx D1 cells, calcium flux, agonist mode; P21728; activation, % at 2 µM
Target sequence (P21728 whole entry, looked up): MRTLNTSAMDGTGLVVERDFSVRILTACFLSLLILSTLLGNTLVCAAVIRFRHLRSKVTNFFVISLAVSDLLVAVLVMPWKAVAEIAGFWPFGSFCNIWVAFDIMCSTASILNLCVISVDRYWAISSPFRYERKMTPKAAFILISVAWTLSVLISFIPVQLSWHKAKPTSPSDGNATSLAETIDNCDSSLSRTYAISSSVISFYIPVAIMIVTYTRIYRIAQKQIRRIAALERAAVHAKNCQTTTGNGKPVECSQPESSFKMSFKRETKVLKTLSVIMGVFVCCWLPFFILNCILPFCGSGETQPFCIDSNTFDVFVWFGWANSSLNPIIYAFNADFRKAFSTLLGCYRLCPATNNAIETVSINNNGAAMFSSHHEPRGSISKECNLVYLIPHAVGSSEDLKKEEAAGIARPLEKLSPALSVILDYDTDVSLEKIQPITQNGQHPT
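Inducible HEK293 T-REx D1 cells, force-coupled to calcium signalling, were plated at 4000 cells/well with tetracycline and held overnight at 30 C. After no-wash calcium dye loading, compound-evoked calcium rise over 180 s flagged agonists.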
D1 antag: antagonists of human D1 dopamine receptor; HEK293 TREx D1 cells, calcium flux, dopamine EC80; hits give low values; activity change, negative = inhibition, % at 10 µM; 3.2% of 360,000 active; in the data active = activity change below about -30%
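HEK293 T-REx cells expressing inducible, force-coupled D1 receptor; no-wash Ca dye, 30–90 min RT. Cmpd → 180 s read at 1 Hz → EC80 DA → 180 s read.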
D1 potentiator: human D1 dopamine receptor positive modulation | P21728 | potentiation, % at 10 µM | 0.036% of 360,000 active | HEK293 TREx D1 cells, calcium flux, dopamine EC20 potentiation; in the data active = potentiation above about 30%
TRHR agonist: activates the human TRH receptor | 0.18% of 360,000 active | P34981 | TRHR cells, calcium flux fluo-8, FDSS agonist mode | AID 493084 | activation, % at 2 µM
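In this calcium-flux screen, cells bearing human TRHR are dye-loaded with fluo-8, baselined for 10 cycles, then exposed to library compounds; positive kinetic calcium responses during the agonist phase mark hits, with TRH as control.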
Each line names hits and unclear results; the compound was inactive in the other large screens; ! = a repeat was not active. Rule as the data show it, unless noted: active = activation above about 30%; inactive = the rest.

COCCn1c(C)cc(C(=O)CSc2cc(C)c3ccccc3n2)c1C	D1 antag -38
COCc1ccc(CN2CCC(CO)(CC3CCCCO3)CC2)o1 (configuration not stated)	D1 antag -40
Cc1ccc(C)c(C2=CSC3=NS(=O)(=O)CCN23)c1	none
COc1ccc(NC(=O)NC2CCCc3ccccc32)cc1 (configuration not stated)	D1 antag -42.5
CC(CCc1ccccc1)NC(=O)C1CCCN(C(=O)c2cc3sccc3n2C)C1 (configuration not stated)	D1 antag -39.3
CCN(CC)CCNC(=O)c1ccc(NC(=O)c2ccc(C(=O)c3ccccc3)cc2)cc1	D1 antag -38
Cc1ccc(NC(=S)NC2CCCCC2)cc1S(=O)(=O)N(C)C	D1 antag -34
CC(C)(C)N=C1NN=C(c2ccc(Cl)cc2)CS1	D1 antag -40
CC1CCN(C(=S)c2cn(Cc3cccc(F)c3)c3ccccc23)CC1	none
CN(C)c1ccc(NC(=O)c2ccc3nsnc3c2)cc1	none
CC(C)(C)c1ccc(C(=O)C[n+]2ccc(Cl)c3ccc(Cl)cc32)cc1	none (no result: TRHR PAM, D1 ag, D1 antag, D1 potentiator, TRHR agonist)
COc1cc(/C=N/NC(=O)c2ccccc2NS(=O)(=O)c2cccs2)ccc1O	none
CN(C(=O)CSc1nc2ccccc2n1CC(=O)N(C)C1CCCCC1)c1ccc(F)cc1	none
COc1ccccc1-c1ccc(C(=O)NCCN2CCOCC2)c(N2CCN(c3ccccc3F)CC2)n1	none (no result: TRHR PAM, D1 ag, D1 antag, D1 potentiator, TRHR agonist)
CC(=O)c1ccc(S(=O)(=O)NC2CC(=O)N(c3ccc(C)c(C)c3)C2)cc1 (configuration not stated)	D1 antag -30.9
CCN(CC)CCNC(=O)c1cc(-c2ccc(Br)s2)nc2ccccc12	D1 ag 33.8!
Cc1c(O)ccc(/C(Cc2ccc3ccccc3n2)=N\O)c1O	D1 antag -31
COc1ccc(/C=C/c2nc3ccccc3n2Cc2ccccc2OC)cc1	none
CCOC(=O)CCCn1c(C)nc(=O)c(-c2ccccc2)c1C	D1 antag -34
O=C(C1CCN(S(=O)(=O)Cc2ccccc2)CC1)N1CCN(c2ccccc2)CC1	D1 antag -61
COc1ccc(S(=O)(=O)N2CCC(n3c(C)nc4cccnc43)CC2)cc1Cl	D1 antag -34
Oc1ccc(/C=C/c2ccc3ccccc3n2)cc1	none
NS(=O)(=O)c1ccc(NC=C2C(=O)OC3(CCCCC3)OC2=O)cc1	TRHR PAM 33
COc1ccc(NS(=O)(=O)c2ccc3c(c2)NC(=O)CCS3)c(OC)c1	none
CC(NC(=O)c1cc(Br)ccc1Cl)c1ccccc1 (configuration not stated)	D1 antag -46
O=C(Cn1ccc(NC(=O)OCc2ccccc2)nc1=O)NCCN1CCOCC1	none (no result: D1 antag)
COc1ccc2cc3cc(C(=O)NCc4ccco4)oc3nc2c1	none
Cc1ncc2c(c1CNC(=O)CN1CCCC1)CCN(C(=O)c1ccc(F)cc1F)C2	none (no result: TRHR PAM, D1 ag, D1 antag, D1 potentiator, TRHR agonist)
C/C(=N\Nc1ccc([N+](=O)[O-])cc1)c1cc2ccccc2o1	D1 ag 59, D1 antag -30
CCN(CC)S(=O)(=O)c1cccc(-c2nnc(SCCCC(=O)c3ccccc3)o2)c1	none
Cc1cccc(N(C)S(=O)(=O)c2cc(-c3cnc(C4CC4)o3)ccc2C)c1	D1 antag -32 (no result: GRP78 ERSR act)
O=C(NCc1nc(-c2ccccc2)no1)Nc1ccc(F)cc1	TRHR PAM 40.3
O=P(O)(O)OC1[C@H](O)[C@H](OP(=O)(O)O)C(OP(=O)(O)O)[C@H](OP(=O)(O)O)[C@H]1O (some centres not stated)	none (no result: TRHR PAM, D1 ag, D1 antag, D1 potentiator, TRHR agonist)
C/C=C/C(=O)OCC(=O)Nc1ccc(SC(F)F)cc1	D1 antag -33
COc1ccc(C(=O)c2cn(Cc3ccccc3)c3ccccc3c2=O)cc1OC	TRHR PAM 48, D1 antag -33
Cc1ccc(S(=O)(=O)N2CCC(n3c(C)nc4cccnc43)CC2)c(C)c1	none
CN(C)CCNc1nc(S(=O)(=O)c2ccccc2)c(Cl)s1	none
Cc1ccc2cc(CCNS(=O)(=O)c3ccc(Cl)cc3)c(=O)[nH]c2c1C	D1 antag -37
COc1ccc(C)cc1NC(=O)C1CCN(S(=O)(=O)c2ccc3[nH]c4c(c3c2)CCCCC4)CC1	none
CCCCOc1ccc(C2c3c(oc4ccccc4c3=O)C(=O)N2c2nc(C)c(C(=O)OCC)s2)cc1OC (configuration not stated)	D1 antag -31.0
C/C(=N\NS(=O)(=O)c1ccc([N+](=O)[O-])cc1)c1ccc2c(c1)OCO2	D1 antag -31
Cc1ccccc1CSCC1Nc2ccc(C(=O)NCCc3ccccc3)cc2NC1=O (configuration not stated)	none (no result: TRHR PAM, D1 ag, D1 antag, D1 potentiator, TRHR agonist)
CN(C)S(=O)(=O)c1ccc(NC(=O)C2CC3C=CC2C3)cc1 (configuration not stated)	D1 antag -30
C=CCn1c(C)c(/C=C/c2cc[n+](C)cc2)c2ccccc21	none
CN1CCN(C(=O)c2c(NC(=O)c3ccco3)sc3c2CCC(C(C)(C)C)C3)CC1 (configuration not stated)	D1 ag 34.1
CCC(C)NC(=O)C1CCN(C(=O)c2cc3sccc3n2Cc2ccc(Cl)cc2)CC1 (configuration not stated)	D1 antag -40.0
O=C(COc1ccc(Cl)cc1)OCC(=O)N1CCCC1	none
Cc1ccc(C)c(N2CCN(C(=O)c3ccc(N4CCOCC4)c([N+](=O)[O-])c3)CC2)c1	none
CCOC(=O)c1c(/N=C/C2C(=O)CC(C)(C)CC2=O)sc2c1CCCC2	none
NS(=O)(=O)c1ccc(N=Nc2cc3ccccc3c(C(=O)O)c2O)cc1	none (no result: TRHR PAM, D1 ag, D1 antag, D1 potentiator, TRHR agonist)
O=C(CSc1nc(-c2ccncc2)nn1CC(=O)N1CCCCC1)NC1CCCC1	none
CCCCC(=O)Nc1ccc(C(=O)NCCc2ccccc2)cc1	none
